This note sets out measurements from ChEMBL document CHEMBL1961873, “Compounds: GSK PKIS; Assays: Nanosyn kinase panel” (2012).

The target of experiment [1] is T1, Tyrosine-protein kinase receptor TYRO3 (Homo sapiens) (UniProt Q06418).
T1 sequence (whole entry): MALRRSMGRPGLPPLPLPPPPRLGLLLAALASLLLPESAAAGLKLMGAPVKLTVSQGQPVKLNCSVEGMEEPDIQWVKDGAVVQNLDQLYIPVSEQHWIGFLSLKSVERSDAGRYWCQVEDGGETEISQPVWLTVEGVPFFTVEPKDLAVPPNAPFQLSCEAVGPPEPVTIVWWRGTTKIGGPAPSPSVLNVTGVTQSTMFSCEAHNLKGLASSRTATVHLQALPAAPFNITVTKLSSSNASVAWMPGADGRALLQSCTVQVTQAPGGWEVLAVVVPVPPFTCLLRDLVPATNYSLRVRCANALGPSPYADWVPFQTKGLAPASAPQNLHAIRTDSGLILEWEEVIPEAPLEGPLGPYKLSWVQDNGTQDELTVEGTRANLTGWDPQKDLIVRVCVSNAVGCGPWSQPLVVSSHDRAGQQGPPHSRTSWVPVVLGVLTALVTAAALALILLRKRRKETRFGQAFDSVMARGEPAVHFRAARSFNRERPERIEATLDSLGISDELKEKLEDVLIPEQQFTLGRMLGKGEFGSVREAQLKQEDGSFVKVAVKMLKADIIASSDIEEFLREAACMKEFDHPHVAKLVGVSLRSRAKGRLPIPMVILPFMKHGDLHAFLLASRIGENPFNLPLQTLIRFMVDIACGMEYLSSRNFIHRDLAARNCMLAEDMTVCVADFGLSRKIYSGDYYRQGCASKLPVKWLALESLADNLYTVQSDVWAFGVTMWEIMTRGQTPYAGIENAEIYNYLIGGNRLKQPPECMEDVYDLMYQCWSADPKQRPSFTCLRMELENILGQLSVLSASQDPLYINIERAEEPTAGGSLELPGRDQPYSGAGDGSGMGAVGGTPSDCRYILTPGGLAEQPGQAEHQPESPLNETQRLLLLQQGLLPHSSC
The settings on record: at 1 µM.

Experiment [2] deals with Tyrosine-protein kinase Yes (Homo sapiens) (UniProt P07947). The following applies: at 0.1 µM.
Experiment [3] has the same target. The following applies: at 1 µM.
In experiment [4] the target is T2, Tyrosine-protein kinase ZAP-70 (Homo sapiens) (UniProt P43403).
T2 sequence (whole entry): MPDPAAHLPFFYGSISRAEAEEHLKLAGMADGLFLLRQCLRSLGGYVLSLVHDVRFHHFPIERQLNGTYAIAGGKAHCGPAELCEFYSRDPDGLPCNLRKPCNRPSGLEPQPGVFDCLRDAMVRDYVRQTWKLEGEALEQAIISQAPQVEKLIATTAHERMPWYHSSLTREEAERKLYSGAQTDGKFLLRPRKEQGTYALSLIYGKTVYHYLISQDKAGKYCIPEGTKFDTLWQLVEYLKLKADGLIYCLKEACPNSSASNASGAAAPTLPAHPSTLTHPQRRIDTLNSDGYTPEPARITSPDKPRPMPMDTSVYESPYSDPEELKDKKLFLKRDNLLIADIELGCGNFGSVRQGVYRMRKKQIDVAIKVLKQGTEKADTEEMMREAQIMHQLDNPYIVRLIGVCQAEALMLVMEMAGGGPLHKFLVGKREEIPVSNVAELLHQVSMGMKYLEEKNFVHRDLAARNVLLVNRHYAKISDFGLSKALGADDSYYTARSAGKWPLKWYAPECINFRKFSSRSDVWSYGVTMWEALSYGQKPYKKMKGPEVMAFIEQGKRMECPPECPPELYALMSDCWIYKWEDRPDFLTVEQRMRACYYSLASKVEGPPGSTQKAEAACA
The following applies: at 0.1 µM.

For experiment [5], the target named is T2, Tyrosine-protein kinase ZAP-70 (Homo sapiens). The settings on record: at 1 µM.
The target of experiment [6] is Serine/threonine-protein kinase B-raf (Homo sapiens) (UniProt P15056). The settings on record: at 0.1 µM.
The target is the same in experiment [7]. The following applies: at 1 µM.
In experiment [8] the test system is Serine/threonine-protein kinase B-raf (Homo sapiens), P15056 [V600E]. The following applies: at 0.1 µM.
For experiment [9] the test system is unchanged. The settings on record: at 1 µM.
The target in experiment [10] is RAF proto-oncogene serine/threonine-protein kinase (Homo sapiens) (UniProt P04049). The settings on record: at 0.1 µM.
For experiment [11] the target is unchanged. The settings on record: at 1 µM.
Experiment [12] deals with T3, Interleukin-1 receptor-associated kinase 4 (Homo sapiens) (UniProt Q9NWZ3).
T3 sequence (whole entry): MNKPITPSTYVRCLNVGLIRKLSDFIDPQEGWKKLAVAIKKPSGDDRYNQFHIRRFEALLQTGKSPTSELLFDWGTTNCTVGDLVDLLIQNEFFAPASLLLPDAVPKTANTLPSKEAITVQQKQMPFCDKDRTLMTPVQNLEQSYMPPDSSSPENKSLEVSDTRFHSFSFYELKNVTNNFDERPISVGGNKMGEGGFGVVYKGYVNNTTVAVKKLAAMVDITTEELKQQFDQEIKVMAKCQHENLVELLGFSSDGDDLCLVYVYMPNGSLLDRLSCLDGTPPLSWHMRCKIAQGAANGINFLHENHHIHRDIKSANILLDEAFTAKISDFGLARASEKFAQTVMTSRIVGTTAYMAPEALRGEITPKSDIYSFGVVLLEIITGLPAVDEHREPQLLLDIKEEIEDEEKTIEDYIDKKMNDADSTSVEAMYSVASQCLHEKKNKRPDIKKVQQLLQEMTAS
The following applies: at 0.1 µM.

The target in experiment [13] is T3, Interleukin-1 receptor-associated kinase 4 (Homo sapiens). The settings on record: at 1 µM.
Experiment [14] has as its target Leucine-rich repeat serine/threonine-protein kinase 2 (Homo sapiens) (UniProt Q5S007). The following applies: at 0.1 µM.
The target is the same in experiment [15]. The following applies: at 1 µM.
Experiment [16] deals with Leucine-rich repeat serine/threonine-protein kinase 2 (Homo sapiens), Q5S007 [G2019S]. The following applies: at 0.1 µM.
For experiment [17] the test system is unchanged. The following applies: at 1 µM.

Leucine-rich repeat serine/threonine-protein kinase 2 (Homo sapiens), sequence (Q5S007 whole entry): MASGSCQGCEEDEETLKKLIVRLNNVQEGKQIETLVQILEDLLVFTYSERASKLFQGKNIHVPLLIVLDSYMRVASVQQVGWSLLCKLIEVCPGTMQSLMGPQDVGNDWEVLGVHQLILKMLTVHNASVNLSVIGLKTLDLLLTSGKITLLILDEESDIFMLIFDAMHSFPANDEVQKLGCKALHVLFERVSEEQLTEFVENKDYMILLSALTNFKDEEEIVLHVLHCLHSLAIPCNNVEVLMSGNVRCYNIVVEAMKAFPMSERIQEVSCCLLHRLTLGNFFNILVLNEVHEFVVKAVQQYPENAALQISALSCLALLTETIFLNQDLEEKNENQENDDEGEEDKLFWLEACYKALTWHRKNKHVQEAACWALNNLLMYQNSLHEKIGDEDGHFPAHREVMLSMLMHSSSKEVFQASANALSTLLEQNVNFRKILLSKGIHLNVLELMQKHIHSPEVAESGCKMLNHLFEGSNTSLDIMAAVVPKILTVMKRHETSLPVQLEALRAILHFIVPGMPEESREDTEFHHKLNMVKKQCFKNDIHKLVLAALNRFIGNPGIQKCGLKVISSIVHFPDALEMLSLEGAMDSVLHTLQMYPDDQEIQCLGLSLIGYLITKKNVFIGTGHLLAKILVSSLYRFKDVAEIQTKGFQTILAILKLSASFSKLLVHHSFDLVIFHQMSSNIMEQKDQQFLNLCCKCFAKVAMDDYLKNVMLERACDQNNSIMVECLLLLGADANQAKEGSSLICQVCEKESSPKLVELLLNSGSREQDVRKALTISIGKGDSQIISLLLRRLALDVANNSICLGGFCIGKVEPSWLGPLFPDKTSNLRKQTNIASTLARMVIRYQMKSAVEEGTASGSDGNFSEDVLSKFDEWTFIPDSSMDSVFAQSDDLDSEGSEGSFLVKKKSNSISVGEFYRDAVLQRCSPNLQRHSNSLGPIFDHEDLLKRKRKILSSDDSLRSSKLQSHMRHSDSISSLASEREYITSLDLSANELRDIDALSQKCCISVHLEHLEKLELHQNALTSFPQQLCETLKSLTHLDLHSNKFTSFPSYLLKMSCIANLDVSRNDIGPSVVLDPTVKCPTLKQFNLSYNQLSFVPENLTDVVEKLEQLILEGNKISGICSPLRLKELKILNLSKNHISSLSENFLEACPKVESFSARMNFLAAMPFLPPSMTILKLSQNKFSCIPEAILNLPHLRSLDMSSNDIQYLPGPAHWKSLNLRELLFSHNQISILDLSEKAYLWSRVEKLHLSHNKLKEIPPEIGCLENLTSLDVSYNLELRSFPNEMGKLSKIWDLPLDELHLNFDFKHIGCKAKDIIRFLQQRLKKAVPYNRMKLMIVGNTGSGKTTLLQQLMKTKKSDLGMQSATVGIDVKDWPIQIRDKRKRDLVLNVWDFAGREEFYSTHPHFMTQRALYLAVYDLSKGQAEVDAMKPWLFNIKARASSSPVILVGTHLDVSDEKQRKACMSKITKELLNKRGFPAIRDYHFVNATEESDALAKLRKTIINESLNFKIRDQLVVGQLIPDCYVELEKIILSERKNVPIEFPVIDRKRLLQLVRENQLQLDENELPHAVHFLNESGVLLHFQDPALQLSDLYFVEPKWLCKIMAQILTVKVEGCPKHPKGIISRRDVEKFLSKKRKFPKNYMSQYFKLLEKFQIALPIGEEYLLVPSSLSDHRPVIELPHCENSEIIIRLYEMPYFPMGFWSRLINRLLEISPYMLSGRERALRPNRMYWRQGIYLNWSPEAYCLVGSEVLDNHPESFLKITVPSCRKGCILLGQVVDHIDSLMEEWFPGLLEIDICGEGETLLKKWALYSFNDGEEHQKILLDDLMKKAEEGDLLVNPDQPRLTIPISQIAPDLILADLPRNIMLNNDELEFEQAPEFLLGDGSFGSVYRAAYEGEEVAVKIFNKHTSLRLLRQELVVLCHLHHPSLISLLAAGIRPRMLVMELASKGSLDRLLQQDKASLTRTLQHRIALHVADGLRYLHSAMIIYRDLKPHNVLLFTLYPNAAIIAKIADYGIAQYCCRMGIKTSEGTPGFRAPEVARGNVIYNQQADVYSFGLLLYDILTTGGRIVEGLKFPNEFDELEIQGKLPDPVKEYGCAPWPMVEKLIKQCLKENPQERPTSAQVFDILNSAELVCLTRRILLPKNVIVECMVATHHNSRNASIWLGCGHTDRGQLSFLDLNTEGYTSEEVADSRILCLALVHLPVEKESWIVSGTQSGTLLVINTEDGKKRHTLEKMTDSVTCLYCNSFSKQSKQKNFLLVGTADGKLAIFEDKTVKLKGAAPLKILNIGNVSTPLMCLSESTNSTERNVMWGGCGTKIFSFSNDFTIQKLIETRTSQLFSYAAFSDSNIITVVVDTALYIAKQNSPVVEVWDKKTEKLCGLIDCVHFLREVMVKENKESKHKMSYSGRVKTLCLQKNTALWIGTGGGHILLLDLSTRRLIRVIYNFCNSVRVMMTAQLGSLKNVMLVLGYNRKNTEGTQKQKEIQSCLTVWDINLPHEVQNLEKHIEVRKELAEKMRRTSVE
Serine/threonine-protein kinase B-raf (Homo sapiens), P15056 [V600E], sequence (P15056 whole entry V600E): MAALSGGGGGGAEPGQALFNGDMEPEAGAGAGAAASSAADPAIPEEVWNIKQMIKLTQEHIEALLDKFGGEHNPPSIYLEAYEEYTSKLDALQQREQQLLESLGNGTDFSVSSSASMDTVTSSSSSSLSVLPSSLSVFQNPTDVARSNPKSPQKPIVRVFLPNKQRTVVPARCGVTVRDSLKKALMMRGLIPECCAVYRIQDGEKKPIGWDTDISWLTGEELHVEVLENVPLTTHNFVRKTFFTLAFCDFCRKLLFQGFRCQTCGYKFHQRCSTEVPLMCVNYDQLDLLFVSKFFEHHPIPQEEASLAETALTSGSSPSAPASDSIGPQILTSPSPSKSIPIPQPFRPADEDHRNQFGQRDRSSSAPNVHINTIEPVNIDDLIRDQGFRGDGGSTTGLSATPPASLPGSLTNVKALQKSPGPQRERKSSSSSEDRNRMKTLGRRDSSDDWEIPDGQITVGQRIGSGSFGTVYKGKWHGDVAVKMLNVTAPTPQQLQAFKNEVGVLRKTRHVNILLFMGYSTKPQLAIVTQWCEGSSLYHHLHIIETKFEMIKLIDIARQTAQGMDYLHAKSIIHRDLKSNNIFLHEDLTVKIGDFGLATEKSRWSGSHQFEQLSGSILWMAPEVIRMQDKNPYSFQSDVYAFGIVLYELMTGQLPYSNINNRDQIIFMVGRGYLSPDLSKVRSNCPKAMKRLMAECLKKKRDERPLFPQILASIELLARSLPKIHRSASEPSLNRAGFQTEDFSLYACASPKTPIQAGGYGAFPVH
Tyrosine-protein kinase Yes (Homo sapiens), sequence (P07947 2-543 limits assumed): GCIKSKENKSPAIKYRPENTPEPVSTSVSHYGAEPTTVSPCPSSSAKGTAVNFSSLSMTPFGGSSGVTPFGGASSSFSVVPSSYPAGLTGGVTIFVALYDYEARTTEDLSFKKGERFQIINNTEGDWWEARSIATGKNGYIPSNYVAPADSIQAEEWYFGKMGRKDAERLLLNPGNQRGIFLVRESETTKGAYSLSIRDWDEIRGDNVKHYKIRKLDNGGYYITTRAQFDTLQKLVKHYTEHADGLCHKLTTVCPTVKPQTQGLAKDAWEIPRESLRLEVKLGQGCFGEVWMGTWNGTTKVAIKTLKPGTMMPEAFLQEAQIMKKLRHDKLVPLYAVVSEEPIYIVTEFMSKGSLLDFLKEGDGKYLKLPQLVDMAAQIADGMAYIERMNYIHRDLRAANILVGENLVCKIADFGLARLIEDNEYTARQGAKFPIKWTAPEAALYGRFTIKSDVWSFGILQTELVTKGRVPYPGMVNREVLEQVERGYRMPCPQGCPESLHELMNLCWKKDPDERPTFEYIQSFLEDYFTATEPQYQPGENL
Serine/threonine-protein kinase B-raf (Homo sapiens), sequence (P15056 whole entry): as the sequence (P15056 whole entry V600E) above, with E600V counted along it
Leucine-rich repeat serine/threonine-protein kinase 2 (Homo sapiens), Q5S007 [G2019S], sequence (Q5S007 whole entry G2019S): as the sequence (Q5S007 whole entry) above, with G2019S counted along it
RAF proto-oncogene serine/threonine-protein kinase (Homo sapiens), sequence (P04049 whole entry): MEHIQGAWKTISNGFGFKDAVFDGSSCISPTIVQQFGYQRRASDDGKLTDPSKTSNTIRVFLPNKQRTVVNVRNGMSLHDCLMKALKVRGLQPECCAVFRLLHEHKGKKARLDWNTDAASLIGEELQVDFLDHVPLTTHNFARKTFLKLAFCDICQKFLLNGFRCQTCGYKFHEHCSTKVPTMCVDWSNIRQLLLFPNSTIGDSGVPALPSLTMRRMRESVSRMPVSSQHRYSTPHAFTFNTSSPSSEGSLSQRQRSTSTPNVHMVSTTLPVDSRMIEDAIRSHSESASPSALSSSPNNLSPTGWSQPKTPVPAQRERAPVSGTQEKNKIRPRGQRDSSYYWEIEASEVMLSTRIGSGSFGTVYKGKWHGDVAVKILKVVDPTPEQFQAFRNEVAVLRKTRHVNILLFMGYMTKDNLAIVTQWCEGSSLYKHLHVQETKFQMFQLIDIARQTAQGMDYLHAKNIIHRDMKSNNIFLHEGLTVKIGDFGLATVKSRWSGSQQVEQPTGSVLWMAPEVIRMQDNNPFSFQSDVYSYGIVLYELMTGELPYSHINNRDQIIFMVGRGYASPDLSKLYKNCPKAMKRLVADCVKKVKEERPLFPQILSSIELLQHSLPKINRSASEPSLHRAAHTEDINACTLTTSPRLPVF

By inhibition is commonly meant the change of the read-out against control, counted positive when it falls. For `O=C(Nc1n[nH]c2nnc(-c3cccnc3)cc12)C1CC1`, the inhibition in [1] was 1.65%; in [2] it was 1.69%; in [3] it was 7.01%; in experiment [4], -1.5%; in [5], 2.36%; in [6], 0.25%. Also, the inhibition is 2.61% in [7]; 1.02% in experiment [8]; 3.66% in experiment [9]; -2.58% in experiment [10]; -3.13% in [11]; -0.42% in experiment [12]. Moreover, the inhibition was -0.13% in [13]; 0.99% in experiment [14]; 4.69% in experiment [15]; 2.42% in experiment [16]; 5.79% in experiment [17].

As for `CCCNc1cccc(-n2ncc3c(N/N=C/c4ccncc4)ncnc32)c1`, the inhibition worked out at 42.8% in experiment [1]; 43.1% in experiment [2]; 82.8% in experiment [3]; 2.44% in experiment [4]; 3.95% in [5]; 0% in [6]. In addition, the inhibition in [7] was 1.5%; in [8] it was 0.21%; in experiment [9], 2.86%; in [10], -0.1%; in [11] it was -3.81%; in experiment [12], 2.03%. In addition, the inhibition came to 0.71% in experiment [13]; 3.27% in experiment [14]; 12.2% in experiment [15]; 5.55% in experiment [16]; 37.8% in experiment [17].

Take `O=C(O[C@H]1CN[C@H](C#Cc2cc3ncnc(Nc4ccc5c(ccn5Cc5cc(F)ccc5F)c4)c3s2)C1)N1CCOCC1`: the inhibition in experiment [1] is 3.08%; in [2], 0.85%; in [3] it was 8.22%; in [4], 0.89%; in experiment [5] it was 2.72%; in [6], 6%. The inhibition in [7] was 6.76%; in [8], 6.11%; in [9], 6.31%; in experiment [10] it was 1.88%; in [11], -3.01%; in experiment [12], 3.45%. In addition, the inhibition worked out at 2.43% in [13]; 3.48% in [14]; 6.3% in [15]; 3.23% in experiment [16]; 5.91% in [17].

For the compound `CCn1c(-c2nonc2N)nc2cncc(C(=O)NCCNC)c21`, the inhibition worked out at 5.41% in experiment [1]; 2.4% in [2]; 5.52% in [3]; 0.59% in [4]; 1.01% in experiment [5]; 7.93% in experiment [6]. The inhibition stood at 7.26% in experiment [7]; 4.48% in experiment [8]; 4.42% in experiment [9]; 2.61% in experiment [10]; 0.85% in experiment [11]; 2.49% in experiment [12]. Moreover, the inhibition in [13] was 3.05%; in [14], 6.11%; in experiment [15], 28.8%; in experiment [16] it was 13%; in [17], 51.8%.

As to `Cc1nnc(-c2cccc(-c3ccc(C(=O)NCC4CC4)cc3)c2)o1`, the inhibition in [1] worked out at 4.17%; in [2], 5.35%; in experiment [3], 7.53%; in experiment [4] it was 4.93%; in experiment [5], 7.42%; in [6], 8.68%. In addition, the inhibition in experiment [7] was 6.82%; in [8], 7.4%; in experiment [9] it was 5.64%; in experiment [10], -0.41%; in [11] it was 1.67%; in experiment [12], -1.48%. Also, the inhibition in [13] worked out at 2.66%; in experiment [14], 3.32%; in experiment [15] it was 5.55%; in experiment [16], 4.33%; in experiment [17] it was 7.83%.

On to `COc1c(C(N)=O)cc(-c2ccc(Cl)cc2)cc1-c1ccc(S(N)(=O)=O)cc1`, for which the inhibition in experiment [1] turned out to be 2.96%; in experiment [2] it was 1.57%; in experiment [3] it was 4.52%; in experiment [4], 2.39%; in experiment [5], 4.12%; in [6], 6.5%. Also, the inhibition turned out to be 8.57% in experiment [7]; 4.06% in experiment [8]; 3.68% in experiment [9]; 2.31% in experiment [10]; 1.44% in experiment [11]; 1.96% in experiment [12]. The inhibition in [13] was 1.85%; in [14], -0.34%; in experiment [15], 6.11%; in experiment [16], 3.53%; in [17] it was 9.4%.

Turning to `CC1=C(C(=O)Nc2ccc3[nH]ncc3c2)C(c2ccc(F)cc2)N=C(c2ccc(C(F)(F)F)nc2)N1` (centres undefined), the inhibition in experiment [1] was 3.3%; in experiment [2] it was 1.26%; in experiment [3], 4.23%; in experiment [4], 2.61%; in experiment [5] it was 1.68%; in experiment [6] it was 1.92%. Besides, the inhibition in [7] is 5.6%; in [8], 1.17%; in experiment [9] it was 6.02%; in experiment [10] it was 1.11%; in experiment [11], -4.26%; in [12] it was -2.11%. The inhibition in experiment [13] was determined as 0.95%; in experiment [14] it was 2.81%; in [15], 7.24%; in [16], 5.04%; in [17], 26%.
